Screening data: PubChem BioAssay, National Center for Advancing Translational Sciences (NCATS)
Pol beta inh: blocks human DNA polymerase beta activity | Pol beta primer extension/strand displacement, fluorescence kinetic | 340,000 compounds, 1.3% hits | Potency, µM (top dose mostly 114 µM), for the others: top-dose activity change, negative = inhibition, actives largely listed as inhibitors; further: on the % scale 0 is the no-effect control and ±100 the full control effect
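10 nM enzyme + cpd, 15 min RT; start with substrate 50 nM final; read 0 min and after 10 min RT. Corrected, normalized data; 4-parameter Hill curve fit.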
WRN helicase inh-1: blocks human WRN helicase. Q14191. WRN helicase unwinding, fluorescent forked duplex, kinetic. Potency, µM (highest dose often 114 µM), without a hit: top-dose activity change, negative = inhibition, usual class: inhibitors. 360,000 compounds, 0.46% hits. AID 651768; further: on the % scale 0 is the no-effect control and ±100 the full control effect; nearly all actives have a fitted effect of over 55% in size
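Kinetic red-fluorescence monitoring (525/598 nm) tracks WRN helicase activity after 100 nM fluorophore-quencher forked duplex and 2 mM ATP are added to 20 nM enzyme pretreated 15 min at room temperature with compound.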
POLK inh: blocks human DNA polymerase kappa activity | Q9UBT6 | purified Pol kappa, fluorescent DNA synthesis assay, 10 min | Potency, µM (doses to about 107 µM), for the others: at the top dose activity, negative = inhibition, usual class: inhibitors | 400,000 compounds, 0.53% hits; further: on the % scale 0 is the no-effect control and ±100 the full control effect
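Here, compound and 10 nM enzyme are combined for 15 min at room temperature; adding 50 nM substrate (final) starts DNA synthesis, tracked by fluorescence at 0 and 10 min against buffer-only wells.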
FEN1 inh-1: blocks human flap endonuclease 1 | P39748 | Recombinant FEN1 flap cleavage, fluorescence, 15 min | 390,000 compounds, 0.35% hits | AID 588795 | Potency, µM (titrated, usually from 114 µM), inactives show at the top dose activity change, negative = inhibition, hits mostly inhibitors; further: on the % scale 0 is the no-effect control and ±100 the full control effect; nearly all actives have a fitted effect of over 65% in size
Target sequence (P39748 whole entry, looked up): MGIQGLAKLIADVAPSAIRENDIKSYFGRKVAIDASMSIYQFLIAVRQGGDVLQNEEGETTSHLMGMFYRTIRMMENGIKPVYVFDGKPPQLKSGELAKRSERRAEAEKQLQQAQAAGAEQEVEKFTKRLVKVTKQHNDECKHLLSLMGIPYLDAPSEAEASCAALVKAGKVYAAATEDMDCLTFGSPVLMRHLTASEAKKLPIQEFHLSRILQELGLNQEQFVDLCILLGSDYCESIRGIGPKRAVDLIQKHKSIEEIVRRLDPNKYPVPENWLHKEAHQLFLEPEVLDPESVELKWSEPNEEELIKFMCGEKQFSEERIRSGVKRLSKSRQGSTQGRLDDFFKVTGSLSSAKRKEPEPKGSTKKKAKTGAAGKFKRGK
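Quantitative HTS format: each compound was titrated, incubated with 10 nM nuclease for 15 min at room temperature, then challenged with flap substrate at 50 nM final. Signal change over 15 min gave concentration–effect curves.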
Pol iota inh: inhibitors of human DNA polymerase iota; Q9UNA4; Pol iota fluorescent replication assay, 10 min; Potency, µM (titrated, usually from 115 µM), without a hit: at the highest dose activity, negative = inhibition, hits mostly inhibitors; 390,000 compounds, 1% hits
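Pol iota at 10 nM preincubated 15 min with compounds at room temperature; reaction started with fluorescent substrate, 50 nM final. Fluorescence read kinetically at 0 and 10 min; buffer-only wells as negative control.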
POLH inh: inhibitors of human DNA polymerase eta. Q9Y253. recombinant Pol eta, fluorescent DNA replication assay. Potency, µM (top dose mostly 114 µM), without a hit: at the highest dose activity change, negative = inhibition, hits mostly inhibitors. 390,000 compounds, 1.2% hits; further: on the % scale 0 is the no-effect control and ±100 the full control effect
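Fluorescent replication assay: 50 nM final substrate added after a 15 min room-temperature compound preincubation with 10 nM enzyme. Signal taken at 0 min and again at 10 min.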
FEN1 inh-2: confirmation of human FEN1 inhibitors | shares compounds with FEN1 inh-1 | FEN1 flap cleavage, TAMRA/BHQ2 fluorogenic DNA substrate | Potency, µM, hits mostly inhibitors | 880 compounds, 79% hits | AID 720498; further: nearly all actives have a fitted effect of over 60% in size
WRN helicase inh-2: WRN helicase inhibition, cherry-pick retest. shares compounds with WRN helicase inh-1. WRN helicase DNA unwinding, fluorescence kinetic. Potency, µM (top dose mostly 57.1 µM), inactives show at the top dose activity, negative = inhibition, most hits filed as inhibitors. 610 compounds, 63% hits; further: nearly all actives have a fitted effect of over 65% in size
TO displacement: DNA binding via thiazole orange displacement. shares compounds with WRN helicase inh-1. thiazole orange DNA binding displacement, fluorescence. Potency, µM (doses to about 57.1 µM), for inactives: top-dose activity change, negative = inhibition, hits mostly inhibitors. 610 compounds, 10% hits. AID 720499;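 further: drop in dye fluorescence marks compound binding to DNA; on the % scale 0 is the no-effect control and ±100 the full control effect; nearly all actives have a fitted effect of over 60% in size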
BLM helicase inh: blocks human BLM helicase in WRN counterscreen; shares compounds with WRN helicase inh-1; Recombinant BLM helicase DNA unwinding, red fluorescence; Potency, µM (doses to about 57.1 µM), without a hit: top-dose activity change, negative = inhibition, usual class: inhibitors; 610 compounds, 60% hits; further: nearly all actives have a fitted effect of over 60% in size
* hit, by the source's call; i = inactive; ? = inconclusive; nt = no result given; [ ] = dose if it differs, or a comment. Rows were chosen to be rich in hits. Some 2.4% of all compounds tested hit in one or more screens of this group. The call rests on the fitted dose curve; in most records, active means well fitted curve in the direction sought with a large enough effect; inconclusive means small, poorly fitted or top-dose-only effect, or another doubt; inactive means no such curve, though single readings can be large; an effect the other way counts as inactive or inconclusive. Potency means the concentration at half of the fitted maximal effect.

SMILES	Pol beta inh	WRN helicase inh-1	POLK inh	FEN1 inh-1	Pol iota inh	POLH inh	FEN1 inh-2	WRN helicase inh-2	TO displacement	BLM helicase inh
COc1cccc(/C=C2/C(=O)NN(c3ccc(Br)cc3)C2=O)c1O	?	0.67µM*	-25%	-8%	29%	79µM*	nt	17µM*	-23%	6.8µM*
CN(Cc1cccs1)c1ncnc2ccc(-c3ccc4cnn(C)c4c3)cc12	nt	nt	nt	nt	nt	nt	34*	nt	nt	nt
COc1cccc(/C=C/c2cnc3ccccc3n2)c1OC	nt	nt	3%	1%	21%	nt	nt	nt	nt	nt
O=C(c1ccccc1O)N1CCOCC1	67%	-4%	-2%	3%	20%	-9%	nt	nt	nt	nt
N#CCC(=O)Nc1ccc(C(=O)OCC(=O)NNC(=O)c2ccc(Cl)cc2)cc1	nt	?	-12%	?	?	?	nt	?	30µM*	?
COc1ccc(C)cc1N1CC(C(=O)Nc2cccc(C(=O)NC3CC3)c2)CC1=O (configuration not stated)	nt	19%	nt	nt	nt	3%	nt	nt	nt	nt
Cc1cc2nc(NC3=NCN(CCN4CCOCC4)CN3)nc(C)c2cc1C	2%	nt	nt	nt	nt	nt	nt	nt	nt	nt
COc1cc(-c2ccc3ncnc(NCc4nc(C)cs4)c3c2)cc(OC)c1OC	nt	nt	nt	nt	nt	nt	?	nt	nt	nt
Cc1ccc(CNC(=O)CCCCCn2c(=O)c3sccc3n(CC(=O)Nc3c(C)cc(C)cc3C)c2=O)cc1	31%	nt	-5%	-16%	-4%	nt	nt	nt	nt	nt
CC(=O)[C@@]1(O)Cc2c(O)c3c(c(O)c2[C@H](O[C@H]2C[C@H](N)[C@H](O)[C@H](C)O2)C1)C(=O)c1ccccc1C3=O	nt	nt	nt	nt	nt	nt	nt	24µM*	i	24µM*
Nc1ccc(Cn2ccc3c4c(N)nc(N)nc4ccc32)cc1	nt	16µM*	-33%	25µM*	56%	?	43*	22µM*	76%	14µM*
Cc1ccc(NC(=O)N/C=C/c2ccco2)cc1	22µM*	?	50µM*	-15%	20µM*	50µM*	nt	-23%	-28%	14µM*
CC(=O)N(C1=C(Cl)C(=O)c2ccccc2C1=O)C1CCCCC1	7%	14µM*	-13%	?	?	-10%	nt	-27%	-16%	?
O=C(NC(Cc1c[nH]c2ccccc12)C(=O)O)c1cccc(S(=O)(=O)N2CCCCC2)c1 (configuration not stated)	nt	-7%	nt	nt	nt	-1%	nt	nt	nt	nt
N#Cc1ncc(Cc2ccccc2)nc1C#N	7%	1.7µM*	-13%	8%	33%	40µM*	nt	-10%	-7%	-19%
CCCc1cnc(Nc2nc(C(N)Cc3ccc(OC)cc3)cs2)nc1 (configuration not stated)	nt	-4%	nt	nt	nt	nt	nt	nt	nt	nt
C=CS(=O)(=O)c1sc(Cl)c(N2CCOCC2)c1[N+](=O)[O-]	-29%	32µM*	-31%	-8%	?	?	nt	14µM*	-25%	3.4µM*
Cc1cc(/C=C(\C#N)C(=O)NCC2CCCO2)c(C)n1-c1ccc(Cl)cc1 (configuration not stated)	2%	-15%	-12%	-9%	12%	-6%	nt	nt	nt	nt
COc1ccc2c(=O)n3nc(Nc4cccc(N5CCN(C)CC5)c4)sc3nc2c1	nt	nt	nt	nt	nt	nt	?	nt	nt	nt
CCOC(=O)c1c(C)[nH]c(C)c1C(=O)COC(=O)c1ccc([N+](=O)[O-])s1	nt	-4%[11.6 µM]	79µM*	?	10µM*	22µM*	27*	nt	nt	nt
COc1cc2nc(NCCCN3CCN(C)CC3)n3nc(-c4ccccc4)nc3c2cc1OC	25µM*	12µM*	?	20µM*	?	?	12*	12µM*	-29%	-5%
Cc1noc(C)c1S(=O)(=O)N(C)C[C@H]1OCc2cnnn2CCCC(=O)N([C@@H](C)CO)C[C@H]1C	nt	6%	nt	nt	nt	8%	nt	nt	nt	nt
O=C1c2ccc(-c3ccc(F)cc3OCc3ccccc3)cc2S(=O)(=O)c2cccc(C(=O)N3CCN(c4ncc(Br)cn4)CC3)c21	nt	4%	-7%	9%	-18%	7%	nt	nt	nt	nt
CN(C)C(=O)CCSC(SCCC(=O)O)c1cccc(/C=C/c2ccc3ccc(Cl)cc3n2)c1 (configuration not stated)	nt	nt	2%[19.4 µM]	nt	nt	nt	nt	nt	nt	nt
N#C/C(=C\c1ccc(O)c([N+](=O)[O-])c1)c1nc2ccccc2s1	50µM*	32µM*	-27%	?	?	20µM*	nt	24µM*	22µM*	24µM*
SMILES	Pol beta inh	WRN helicase inh-1	POLK inh	FEN1 inh-1	Pol iota inh	POLH inh	FEN1 inh-2	WRN helicase inh-2	TO displacement	BLM helicase inh
COc1ccc(-n2c(O)c(/C=N/NS(=O)(=O)c3ccc(C)c([N+](=O)[O-])c3)c3ccccc3c2=O)cc1OC	-27%	?	-19%	-10%	?	-16%	nt	19µM*	295%	22µM*
CC1=CC(=O)c2ccccc2C1=O	-1%	7%	9%	1%	?	?	nt	nt	nt	nt
COc1ccc(OC)c(Nc2nc(NCCCN(C)C)nc(N)c2[N+](=O)[O-])c1	35µM*	35µM*	?	13µM*	32µM*	50µM*	48*	nt	nt	nt
O=C(CSc1nnnn1-c1ccc(O)cc1)NC1CCCCC1	9%	-1%[57.1 µM]	-18%	12%	58%	-25%	nt	nt	nt	nt
COc1ccc(NC(=O)CN(C)CC(=O)Nc2ccccc2SC)cc1	-18%	28µM*	-4%	-1%	9%	-9%	nt	-13%	-9%	-21%
Cc1ccc(C(=O)NNC(=O)c2ccc(S(=O)(=O)N3CCCCC3)cc2)cc1	nt	35µM*	-17%	-16%	?	-2%	nt	-17%	-2%	?
Cc1ccccc1CN1CCc2nc(N3CCN(c4ncccn4)CC3)ncc2C1	10%	nt	-11%[60.1 µM]	?	-23%	-6%	67*	nt	nt	nt
CCCOc1ccc(C(=O)CCN2CCN(C(=O)OCC)CC2)cc1	-14%	?	-4%	-1%	25%	-12%	nt	-16%	-6%	-18%
CCN1CCCC1CNC(=O)c1cc2c(-c3ccc(Cl)cc3)nn(C)c2s1 (configuration not stated)	35µM*	37%	-20%	50µM*	?	4%	43*	nt	nt	nt
COC(=O)c1cc2c(-c3ccccc3)c(C)c3ccccn3c-2c1C(=O)OC	13%	?	?	?	-17%	?	85*	nt	nt	nt
